Drawing on PubChem BioAssay AID588852 (The Scripps Research Institute Molecular Screening Center, 2011), this text covers inhibition for 89 compounds.

In all, about 360,000 compounds went through this assay and about 4,600 (1.3%) were called active. For the sample, actives were picked, then their nearest neighbours and some compounds at random. Values without a mark were called inactive.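 How the source made its calls: active means percent inhibition above its own plate's cutoff, namely the mean of that plate's compound wells plus 3 SD; inactive means the rest.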

Broadly, the inhibition is the relative decrease from the control value, in per cent.

Muscarinic acetylcholine receptor M1 (Homo sapiens), sequence (P11229 whole entry, looked up): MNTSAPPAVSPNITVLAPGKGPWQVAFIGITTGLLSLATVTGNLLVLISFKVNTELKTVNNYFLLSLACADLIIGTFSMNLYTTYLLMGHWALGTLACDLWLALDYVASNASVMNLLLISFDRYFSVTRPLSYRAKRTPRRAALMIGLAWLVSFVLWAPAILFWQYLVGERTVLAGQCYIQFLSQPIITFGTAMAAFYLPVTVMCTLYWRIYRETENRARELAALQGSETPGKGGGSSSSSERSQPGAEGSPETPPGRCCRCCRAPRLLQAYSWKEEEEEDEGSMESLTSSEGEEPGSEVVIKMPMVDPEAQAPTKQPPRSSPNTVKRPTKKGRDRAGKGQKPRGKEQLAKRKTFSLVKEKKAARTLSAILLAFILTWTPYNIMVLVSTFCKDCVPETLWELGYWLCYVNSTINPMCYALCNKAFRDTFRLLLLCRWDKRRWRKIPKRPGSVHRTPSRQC

This assay addresses Muscarinic acetylcholine receptor M1 (Homo sapiens) (UniProt P11229). The experiment in a line: human M1 muscarinic receptor antagonists, primary screen, CHO-K1 cells, Fluo-8 calcium fluorescence, 1536-well (AID 588852).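 Further: peak over basal fluorescence ratio during 140 s after agonist addition; 0% = ACh EC80 plus DMSO and 100% = DMSO alone without agonist.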 The note with it: CHO-K1 hM1, Fluo-8 calcium fluorescence, ACh EC80 antagonist; at 3 µM; active compounds read high.
For `C=CCN(c1ccc(Cl)cc1)S(=O)(=O)c1cccc(C(=O)OCC(=O)N(C)C)c1`, the inhibition is -8.38%.

Consider `Cc1cc([N+](=O)[O-])nn1CC(=O)Nc1ccc(Cc2ccncc2)cc1`, for which the inhibition is 28.3% (active).

Regarding `O=C1c2ccccc2C(c2nc3ccccc3[nH]2)N1c1ccccc1` (centres undefined), the inhibition was -32.7%.

For the compound `COc1cc(-c2nc(S(=O)(=O)c3ccc(Cl)cc3)c(N(C)C)o2)cc(OC)c1OC`, the inhibition is -1.63%.

With `COc1cc(OC)cc(C(=O)NNC(=O)CNC(=O)c2ccc(Br)o2)c1`, the inhibition is 15.6%.

In the case of `COc1ccc(Cl)cc1NC(=O)CN(C)C(=O)c1cc2ccccc2cc1OC`, the inhibition was -2.48%.

Regarding `O=C(Oc1ccc(-c2nnco2)cc1)c1ccc(F)c(S(=O)(=O)N2CCOCC2)c1`, the inhibition is 38.5% (active).

For `COc1cc(CC(=O)Nc2nc(-c3ccc(F)c(F)c3)cs2)cc(OC)c1OC`, the inhibition is 32.3% (active).

Consider `CCCCNC(=O)CSc1nc2ccc(NC(=O)CSc3nnc(N)s3)cc2s1`, for which the inhibition is -9.73%.

`CN(Cc1cccnc1)C(=O)c1cc(COc2ccc3ncccc3c2)on1`: the inhibition is 50% (active).

Turning to `CCCCOc1ccc(C(C)(O)CCN2CCOCC2)cc1` (centres undefined), the inhibition is -7.98%.

On to `COc1cccc(C=CC(=O)C=CC=Cc2ccccc2)c1`, for which the inhibition is -3.17%.

As to `CC(C(=O)Nc1ccc(S(=O)(=O)N2CCCC2)cc1)N(C)Cc1ccc(F)cc1` (centres undefined), the inhibition is 53.5% (active).

Turning to `CC(C)Oc1cc(F)ccc1-c1cc(C(=O)Nc2cccc(Cl)c2)[nH]n1`, the inhibition was 24.4%.

For `Cc1ccc(C(C)C)cc1OCCN1CCCC1`, the inhibition is 53% (active).

Take `O=C(C1CCC1)N1CCc2cc(S(=O)(=O)NCc3cccnc3)ccc21`: the inhibition was -15.2%.

For the compound `COCCn1c(SCC(=O)Nc2cc(OC)ccc2OC)nc2c(c1=O)SC(C)C2` (centres undefined), the inhibition was -11.7%.

As to `Cc1c(CN2CCC(C)CC2)c(=O)n(-c2ccccc2)n1C`, the inhibition is 8.27%.

On to `O=C(c1ccc(OC2CCN(C/C=C/c3ccc(F)cc3)CC2)cc1)N1CCCCC1`, for which the inhibition is 29.3%.

`CC(=O)c1ccc(S(=O)(=O)Nc2ccc(C(=O)NCC(c3ccccc3)N(C)C)cc2)cc1` (centres undefined): the inhibition was 16.4%.

For `C/C(=N\NC(=S)NCc1ccccc1)C1CCCCC1`, the inhibition is -9.74%.

On to `CC(=O)Nc1ccc(-c2cn3cccnc3n2)cc1`, for which the inhibition was -2.56%.

On to `O=C(NCC1CCCO1)c1cc2c([nH]c3ccccc32)c(-c2ccc(F)cc2)n1` (centres undefined), for which the inhibition was 42.6% (active).

For the compound `COc1ccccc1N(C)S(=O)(=O)c1ccc(C(=O)N2CCC(C(N)=O)CC2)cc1`, the inhibition was -7.95%.

With `CCOc1ccc(CN2CCN(Cc3ccc(C)o3)CC2CCO)cc1` (centres undefined), the inhibition is 0.92%.

`Cc1cccc(CN2CCN(C3CN(Cc4cn(Cc5ccccc5F)nn4)S(=O)(=O)C3)CC2)c1` (centres undefined): the inhibition is -4.3%.

`CCOc1ccc(CCN2C(=S)N([C@@H](CC(C)C)CN3CCC[C@@H]3CN3C(=S)NC[C@@H]3Cc3ccc(O)cc3)C[C@@H]2CC(C)C)cc1`: the inhibition was 5.64%.

Turning to `CCOC(=O)c1ccc(N2C(=O)CC(N3CCC(C(=O)OCC)CC3)C2=O)cc1` (centres undefined), the inhibition was 2.05%.

For the compound `Cc1ccc(CN(C)C[C@@H]2OCc3cnnn3CCCC(=O)N([C@@H](C)CO)C[C@H]2C)cc1`, the inhibition is -6.67%.

Take `COc1ccc(-c2cnc3c(c2)C(=O)N([C@H](C)CO)C[C@@H](C)[C@H](CN(C)Cc2ccccc2)O3)cc1`: the inhibition is 79.4% (active).

Take `O=C(Nc1ccccc1Cl)/C(Cl)=C(\Cl)S(=O)c1ccccc1` (centres undefined): the inhibition is -6.91%.

As for `COc1cc(C(=O)NCc2ccc3c(c2)cc(C)n3C)cc(OC)c1OC`, the inhibition was -1.03%.

Turning to `COCC(=O)N1CCCC(C(=O)c2ccc(C(F)(F)F)cc2)C1` (centres undefined), the inhibition was -12.9%.

For `CC(O)(c1cccc(F)c1)c1nc(-c2ccc3c(c2)OCO3)cs1` (centres undefined), the inhibition was 1.89%.

For the compound `C=CCC1(CC=C)CCCN1C(=O)c1cc(COc2ccc(-n3cncn3)cc2)on1`, the inhibition was 38.7% (active).

For `Oc1cccc2cc(-c3ccncc3)cnc12`, the inhibition is -21.3%.

For `COc1ccccc1C(=O)Nc1ccc(C)c(S(=O)(=O)N2CCCCC2)c1`, the inhibition is 5.17%.

As to `CCCC1=Nc2cc(C(=O)NCc3ccco3)ccc2Sc2ccccc21`, the inhibition is 13.6%.

In the case of `CC(=O)N[C@H]1[C@H]([C@H](O)[C@H](O)CO)OC(C(=O)O)=C[C@@H]1O`, the inhibition was -23.4%.

For the compound `CCCC1=Nc2cc(C(=O)NCCN3CCCC3)ccc2Sc2ccccc21`, the inhibition was 44% (active).

As to `Cc1ccc(Cl)c(OCC(=O)NN2CCN(C)CC2)c1`, the inhibition was -16.2%.

`CC(=O)Nc1ccc(C(=O)CSc2nnc(Cc3ccccc3)o2)cc1`: the inhibition was -12.2%.

For the compound `CC(CCc1ccccc1)NC(=O)c1cnc(Cl)c(Cl)c1` (centres undefined), the inhibition was 2.23%.

For `NCCCNC(=S)NCCCN(Cc1ccc(Cl)cc1)c1ccc(Br)cn1`, the inhibition was -0.49%.

Turning to `CC(=O)NC(c1cccs1)c1cc(Br)c2cccnc2c1O` (centres undefined), the inhibition was -13.2%.

As to `CSCCC(NC(=O)c1ccccc1)C(=O)N1CCCCCCC1` (centres undefined), the inhibition was -10.3%.

For `Oc1ccccc1N1CCN(c2ncnc3sc(-c4ccccc4)cc23)CC1`, the inhibition was 25.7% (active).

With `CCOC(=O)c1ccc(NC(=O)CS(=O)(=O)c2cn(CC)c3ccccc23)cc1`, the inhibition is -2.75%.

In the case of `CCN(CC)CCNC(=O)c1ccc(NC(=O)c2cc(-c3ccncc3)nc3ccccc23)cc1`, the inhibition is 45.5% (active).

On to `Cc1nn(-c2ccccc2)c2sc(C(=O)N(Cc3ccco3)C(C)C(=O)NC(C)(C)C)cc12` (centres undefined), for which the inhibition was -7.09%.

Take `O=C(c1cccs1)N1CCC(c2nc3ccccc3s2)CC1`: the inhibition was -0.25%.

With `COc1ccc(C(=O)OCC(=O)c2ccc(C)c(S(=O)(=O)N3CCOCC3)c2)cc1OC`, the inhibition is 42% (active).

For the compound `CCCCN1CC(N2CCN(Cc3cccc(C)c3)CC2)CS1(=O)=O` (centres undefined), the inhibition is 8.04%.

Take `Cc1cc(Br)cn2c(Cc3ccsc3)c(-c3ccc(C#N)cc3)nc12`: the inhibition is -2.47%.

For `CN(C)/C=C(\C#N)C(=O)c1cccnc1Oc1ccc(F)cc1F`, the inhibition is -0.88%.

For the compound `COc1ccc(CNC(=O)COC(=O)c2ccc(C)c(S(=O)(=O)N3CCOCC3)c2)cc1OC`, the inhibition was -2.56%.

In the case of `Cc1ccc(C(=O)Nc2ccc3c(c2)OCCO3)cc1S(=O)(=O)N1CCOCC1`, the inhibition was -13.2%.

`CSCCNCc1cn(-c2ccc(F)cc2F)nc1-c1ccccc1C`: the inhibition was -13.6%.

Turning to `CN(C)CCOC1c2ccccc2-c2ccccc21`, the inhibition is 12.7%.

As for `COc1ccc(CCNC(=O)COC(=O)c2ccc[nH]c2=O)cc1`, the inhibition is -7.65%.

Turning to `COc1ccc2[nH]c(=O)c(CN(Cc3cccnc3)S(=O)(=O)c3ccccc3F)cc2c1`, the inhibition is 30.8% (active).

Regarding `CC(=O)c1ccc(NC(=O)CSc2nc3ccccc3c(=O)n2CCCN2CCOCC2)cc1`, the inhibition is 1.86%.

As for `Fc1ccc(CNCc2ccc(Br)cc2)cc1`, the inhibition is -0.53%.

Take `C/C=C(\C)C(=O)NCCN1C2=NC[C@H](Cc3ccc(O)cc3)N2C[C@@H]1Cc1ccc(OC)cc1`: the inhibition is -3.4%.

As for `C/C(O)=C\c1nc(=O)c2c(C)cc(C)nc2n1-c1ccccc1`, the inhibition is -3.66%.

As to `CCCNC(=O)C1(C)CCN(Cc2csc(-c3ccc(Cl)cc3)n2)C1` (centres undefined), the inhibition is 15.8%.

Regarding `COc1ccc(S(=O)(=O)N2CCCCCC2)cc1C(=O)N(C)Cc1cccc(OC)c1OC`, the inhibition was -2.19%.

Take `CN(C)CCOc1cccc(Br)c1`: the inhibition is 17.3%.

Consider `CCOc1ccc(OCc2ccc(C(=O)N(C)c3ccccc3)o2)cc1`, for which the inhibition was -7.87%.

With `COC(=O)c1ccc(CNC(=O)c2ccc(S(=O)(=O)N3CCCCCC3)cc2)cc1`, the inhibition was -11.2%.

Take `O=C(NCC(=O)N(Cc1cccs1)C(C(=O)NC1CCCCC1)c1ccco1)c1cccs1` (centres undefined): the inhibition is 35.6% (active).

`CC(C)(C)N(CC#CCC(O)(c1ccccc1)C1CCCC1)CCO` (centres undefined): the inhibition is 83.9% (active).

With `Cc1nc(-c2ccc(F)cc2)c(CC(=O)Nc2cccc(S(=O)(=O)N3CCOCC3)c2)s1`, the inhibition is 0.85%.

Take `COc1ccc(S(=O)(=O)NCCCCOc2ccc(Cl)cc2)cc1`: the inhibition was 32.6% (active).

With `COc1ccccc1OCCCCCCN1CCN(C)CC1`, the inhibition is -0.37%.

On to `COCCn1c(=S)[nH]c2cc(C(=O)NCCc3ccc(OC)c(OC)c3)ccc2c1=O`, for which the inhibition was -6.48%.

Turning to `Cc1nc2nc(C)c(NS(=O)(=O)c3ccc(C(C)(C)C)cc3)c(=O)n2[nH]1`, the inhibition was 20.2% (active).

`CCCCC(=O)N(C)c1c(CC)nc2c(OCc3ccc(Cl)cc3Cl)cccn12`: the inhibition was 23.1%.

`Cc1nn(CCCC(=O)NCc2ccccc2Cl)c(=O)c2nccn12`: the inhibition was -19.9%.

On to `CN1CCC(OC(=O)COc2ccc(Cl)cc2Cl)CC1`, for which the inhibition is 51.8% (active).

Consider `COc1ccccc1C(=O)NCCC(=O)NCC(c1ccco1)N1CCCCC1` (centres undefined), for which the inhibition was -5.11%.

With `COc1cccc2c1OCC(CN1CCN(C3CCCCC3)C(CCO)C1)=C2` (centres undefined), the inhibition was 28%.

Take `CC(=O)Nc1ccc(NC(=O)CSc2nnnn2C2CCCCC2)cc1`: the inhibition was -17.6%.

As for `O=C(c1ccc(N2CCOCC2)c([N+](=O)[O-])c1)N1CCN(c2ccccc2F)CC1`, the inhibition was -20.3%.

Regarding `COc1ccc(C2CC(c3cccs3)=NN2C(=O)COC(=O)c2cc3ccccc3cc2O)cc1OC` (centres undefined), the inhibition is -1.73%.

Consider `CN1OC[C@@H]2CN(C(=O)C(C)(C)C)[C@H](c3ccc(-n4ccnc4)cc3)C[C@@H]21`, for which the inhibition is 13.8%.

As to `CC(=O)N(Cc1cc(=O)[nH]c2ccccc12)c1ccc(C)cc1C`, the inhibition was -12.4%.

`COc1ccc(-c2cc(NC(C)=O)c3ncc(-c4cc(OC)c(OC)c(OC)c4)n3c2)cn1`: the inhibition was -10.3%.

On to `O=C(NC(c1ccc(-c2ccccc2)cc1)c1cnccn1)C1CCN(CCOc2ccc(Cl)cc2Cl)CC1` (centres undefined), for which the inhibition was -16.7%.
